Screening data from PubChem.
Imprint erasure: genomic imprint erasure induction; Potency, µM (doses to about 60.7 µM), for the others: at the highest dose activity change, positive = activation, hits mostly activators; hit rate 0.02% among 110,000; AID 1948; mouse ES Peg3-LacZ reporter, beta-gal luminescence, 40 h
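Imprint erasure is scored as LacZ activity from the silenced maternal Peg3 allele in feeder-free female ES cells cultured 40 h with LIF. Luminescence is normalized to in-plate negative controls and fitted to the Hill equation.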
p53ts 32C kill: kills p53ts cells at the permissive temperature. H1299-p53A138V at 32C, ATP luminescence viability, 24 h. Potency, µM (series often up to 46.1 µM), for the others: top-dose activity change, negative = cytotoxicity, most hits filed as cytotoxic. hit rate 0.93% among 130,000. AID 924;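 also: 0% = DMSO and -100% = full killing by reference compound; nearly all actives have a fitted effect of over 55% in size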
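H1299-p53 A138V cells (temperature-sensitive p53) exposed 24 h to up to 46 uM compound at 32C, where p53 is wild-type in conformation. Viability read as ATP luminescence and normalised to DMSO and 100 uM tamoxifen. AC50 fitted with the Hill equation.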
p53ts 39C tox: cytotoxicity in p53ts cells at nonpermissive temperature | Potency, µM (titrated, usually from 46.1 µM), without a hit: top-dose activity change, negative = cell killing, usual class: cytotoxic | hit rate 1.5% among 130,000 | H1299-p53A138V viability at 39C, ATP luminescence, 24 h; also: % is scaled to controls: 0 for no effect and ±100 for the full control effect; nearly all actives have a fitted effect of over 55% in size
IkB sig inh: inhibitors of IkB signaling in ABC-DLBCL cells. Potency, µM (doses to about 57.1 µM), inactives show top-dose IkBa stabilization activation. hit rate 0.04% among 110,000. ABC-DLBCL IkBa-CBG/CBR dual luciferase ratio, 4 h; response scale: scaled: untreated 0%, proteasome inhibitor 100%. AID 445; active = well fitted curve in the direction sought with a large enough effect in the signal ratio, not every such curve was filed as active; inconclusive = small, poorly fitted or top-dose-only effect, or a change in a side signal; the % refers to the signal ratio;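 also: the direction sought is a rising ratio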
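Luminescence ratio of IκBα-fused green versus native red beetle luciferase in OCI-Ly3 cells, 4 h post-doxycycline with compound; red signal alone, scaled from basal (0%) to zero light (-100%), flagged nonspecific or cytotoxic effects.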
* = called active by the depositor; ? = inconclusive; . = no result shown; [ ] = remark or other dose. Compounds with a hit are over-represented: about 1.6% of the library has one in this group of screens. Unless noted, calls follow the shape of the dose curve; as a rule, active = well fitted curve in the direction sought with a large enough effect; inconclusive = small, poorly fitted or top-dose-only effect, or another doubt; inactive = no such curve, though single readings can be large; an effect the other way counts as inactive or inconclusive. Potency is read from the fitted curve at half-maximal effect.

SMILES | Imprint erasure | p53ts 32C kill | p53ts 39C tox | IkB sig inh
O=C(O)CCC/C=C\C[C@H]1[C@@H](/C=C\[C@@H](O)C2Cc3ccccc3C2)[C@H](F)C[C@H]1O | . | . | . | 1.1%
COc1ccc2c(c1)sc1nc(-c3ccccc3)cn12 | -92.7% | 0.631µM* | 1.26µM* | ?
Cc1cccc(-c2nc(SCc3cc(=O)c4c(C)cc(C)cc4[nH]3)n[nH]2)c1 | 13.3%[10.9 µM] | ? | 20µM* | 0.3%
O=C(c1cccs1)N1CCC(Cc2ccccc2)CC1 | . | -2.0% | -4.2% | .
COC(=O)c1ccc(CSc2nc3c([nH]c4ccccc43)c(=O)n2-c2cc(C)cc(C)c2)o1 | -4.3%[10.9 µM] | 16.1% | 15.8µM* | 2.0%
Cc1cccc(-n2ncc3c(NC4CCCC4)ncnc32)c1 | 18.5%[10.9 µM] | 12.6µM* | 7.94µM* | ?
CC(C)Oc1ccc(C(=O)Nc2nnc3n2CCS3)cc1 | -69.2%[10.9 µM] | ? | 12.6µM* | 1.6%
Cc1cccc2cc3ccc4ccccc4c3cc12 | -10.3%[10.9 µM] | -4.5%[9.22 µM] | -0.2%[9.22 µM] | -0.5%[11.4 µM]
OCC1OC([S-])[C@H](O)C(O)C1O.[Au+] (some centres not stated) | -13.8% | -8.9% | 9.8% | .
CC1=C(c2ccc(F)cc2)S(=O)(=O)N=C1N1CCC(C(=O)NCCc2ccccc2)CC1 | 10.7%[10.9 µM] | 5.4% | -10.6% | 2.4%
COc1ccc(OC)c(-c2nnc3n(CCc4ccccc4)c(=O)c4ccccc4n23)c1 | -13.2%[10.9 µM] | 6.1% | 12.6µM* | ?
CCN1CCCC1CNC(=O)c1ccc(Cc2nc3ccccc3[nH]2)cc1 (configuration not stated) | . | 5.7% | -4.0% | .
CCN1CCN(C(=O)N[C@H](C(=O)N[C@@H]2C(=O)N3C(C(=O)O)=C(CSc4nnnn4C)CS[C@@H]23)c2ccc(O)cc2)C(=O)C1=O | -7.7%[16.8 µM] | -23.9%[20.6 µM] | 4.0%[20.6 µM] | -0.9%[25.6 µM]
O=C(Nc1ccc2c(c1)OCCO2)c1ccc2nccnc2c1 | -80.6% | ? | 3.98µM* | ?
CCCCN1C(C(=O)c2ccccc2)=C(OC(=O)CC)c2ccccc2S1(=O)=O | -24.3%[10.9 µM] | -21.4% | 15.8µM* | ?
Cc1cccc(-n2ncc3c(NC4CCCCC4)ncnc32)c1 | -18.0% | 10µM* | 15.8µM* | 9.0%
COCCN(CCOC)S(=O)(=O)c1ccc(C(=O)Nc2nnc(C)o2)cc1 | -3.2% | -1.2% | -4.3% | 0.7%
S=c1nc[nH]c2nc[nH]c12 | 4.3% | ? | 7.94µM* | .
Cc1cccc([C@H]2[C@@H]3C=CC(C)C[C@@H]3C(=O)N2Cc2ccccc2)c1 (some centres not stated) | -16.8% | . | . | .
Cc1ccc(/C=C(\C#N)c2nc(-c3ccc(-c4ccccc4)cc3)cs2)cc1 | 3.5%[10.9 µM] | 0.4% | 9.5% | ?
COc1ccccc1C1CC(=O)Oc2cc3c(cc21)OCO3 (configuration not stated) | 2.7% | . | . | .
Clc1ccccc1Cc1cn2cc(-c3ccccc3)nc2s1 | -19.1%[10.9 µM] | ? | 3.16µM* | ?
O=C(Nc1nnc2n1CCS2)c1ccccc1 | -17.0%[10.9 µM] | -2.2% | -1.3% | -2.2%
O=C(NCc1cccc(Cl)c1)c1ccc2c(c1)nc1n2CCOC1 | -11.0%[10.9 µM] | 0.6% | 15.3% | 0.8%
C=C1c2ccccc2O[C@H](C(=O)OCC)C1OC (mixture of isomers) | -9.8%[97.3 µM] | . | . | .
SMILES | Imprint erasure | p53ts 32C kill | p53ts 39C tox | IkB sig inh
CCCCCCC/C=C\CCCCCCCCC(=O)O | -10.7% | -5.3% | 11.1% | 20.1%
Cc1cccc(-c2nc(CN3CCCC(C(=O)NCCc4ccc(Cl)cc4)C3)c(C)o2)c1 (configuration not stated) | -13.5%[10.9 µM] | ? | 12.6µM* | ?
Nc1ncnc2c1nc(Br)n2[C@@H]1O[C@H]2COP(=O)(O)O[C@@H]2[C@H]1O | . | -8.4% | -3.3% | ?
COc1ccc(OC)c(NC(=O)c2sc3nc4c(cc3c2N)CCCCCC4)c1 | -19.0%[10.9 µM] | ? | 12.6µM* | ?
Cc1ccc(NC(=O)c2nc(S(=O)(=O)Cc3ccc(F)cc3)ncc2Cl)cc1C | -39.7%[10.9 µM] | 15.8µM* | 2.51µM* | ?
COc1ccc(C(=O)NC(c2ccccc2Cl)c2cc(Cl)c3cccnc3c2O)cc1 (configuration not stated) | -20.9%[10.9 µM] | -8.6% | 2.51µM* | ?
Cc1ccc(NC(=O)C2CCN(c3nnc(C)c4c(C)n(-c5ccccc5)nc34)CC2)cc1Cl | 2.2%[10.9 µM] | 9.9% | 30.9% | ?
Cc1ccc(C(CC(=O)NCC2(c3ccccc3)CCCC2)c2ccccc2)c(O)c1 (configuration not stated) | -4.6%[10.9 µM] | -27.4% | 15.8µM* | ?
COCCCNC(=O)c1cc(-c2ccc(OC)cc2)nc2n[nH]c(-c3ccc(Cl)cc3)c12 | -2.3%[10.9 µM] | 5.3% | -1.3% | 0.0%
CC(=O)c1ccc(S(=O)(=O)Nc2cccc(-c3ccc(N4CCCCC4)nn3)c2)cc1 | -17.1%[10.9 µM] | 10µM* | 5.01µM* | ?
COCCn1c(=O)c(-c2ccc(Cl)cc2)nc2cnc(N3CCNCC3)nc21 | -24.4% | -12.4% | ? | -3.2%[11.4 µM]
C/C(CCN1CCCCc2nc(C)c(C)cc21)=N\O[C@@H](C)c1cc(-c2c(C)cc(C)cc2C)no1 | . | 1.1%[9.22 µM] | 9.2%[9.22 µM] | .
c1ccc(-c2cccc(N3CCCC4(CCNCC4)C3)c2)cc1 | . | -18.9% | 12.6µM* | -2.4%[11.4 µM]
CC12C=C(/C=C/C=C/c3ccco3)C(C)(C1)C(/C=C/c1ccco1)CC2=O (configuration not stated) | . | 1.1%[9.22 µM] | 9.6%[9.22 µM] | .
N#Cc1cccc(-c2nc(NCc3cccs3)c3ccccc3n2)c1 | 6.31µM* | -17.2% | -24.5% | 1.4%[11.4 µM]
Cc1ccc(SCC(=O)Nc2ccc3oc(-c4cccc(C)c4)nc3c2)cc1 | -13.0%[10.9 µM] | -14.0% | -10.7% | 2.0%
CCCN(CCC)CCCNC(=O)c1cnn(-c2ccc(F)cc2)c1-n1cccc1 | -14.1%[10.9 µM] | -9.6% | -14.9% | 0.5%
Fc1ccc(-c2cn3cc(Cc4ccccc4)sc3n2)cc1 | -23.7%[10.9 µM] | 2.24µM* | 5.01µM* | ?
CCCCCCCN(C(=O)CCl)c1ccccc1C | . | ? | 25.1µM* | .
Cc1oc(-c2ccc(Cl)cc2)nc1CN1CCCC(C(=O)NCCc2ccccc2)C1 (configuration not stated) | -12.1%[10.9 µM] | -13.4% | ? | ?
CCCCN(C)CC(O)Cn1cc(/C=C/C(=O)c2ccc(OCC)cc2)c2ccccc21 (configuration not stated) | -2.2%[10.9 µM] | 15.8µM* | 5.01µM* | ?
CCN1CCN(c2cc(C)c3cc(NC(=O)c4cc(OC)c(OC)c(OC)c4)ccc3n2)CC1 | -8.4%[10.9 µM] | -8.2% | -30.0% | 3.4%
COc1ccccc1Nc1nn2c(=O)c3ccc(C(=O)NCCC4=CCCCC4)cc3nc2s1 | -37.0%[10.9 µM] | 5.01µM* | 3.16µM* | ?
Clc1cccc(-n2ncc3c(NC4CCCCCC4)ncnc32)c1 | -19.0%[10.9 µM] | 1.5% | -24.5% | ?
O=C(CSc1nnc(NC(=O)NC2CCCCC2)s1)Nc1ccccc1F | 7.2%[10.9 µM] | 10µM* | 10µM* | -3.4%
COc1ccc(CNc2nc(-c3ccc(N(C)C)cc3)nc3ccccc23)c(OC)c1 | -33.3% | 12.6µM* | 15.8µM* | 5.6%[11.4 µM]
